From PubChem BioAssay
Rows were chosen to be rich in hits. Some 2.3% of all compounds tested hit in one or more screens of this group.
WRN inhibitor: qHTS for Inhibitors of WRN Helicase. WRN helicase unwinding, fluorescent forked duplex, kinetic. Potency, µM (series often up to 114 µM), hits mostly inhibitors. 360,000 compounds, 0.46% hits; also: nearly all actives have a fitted effect of over 55% in size
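Kinetic fluorescence helicase assay: unwinding of a quenched forked DNA duplex (100 nM final) with 2 mM ATP final raises red fluorescence (525/598 nm). Compounds sat 15 min at room temperature with 20 nM WRN beforehand.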
Pol beta inh: qHTS Assay for Inhibitors of DNA Polymerase Beta. Potency, µM (series often up to 114 µM), hits mostly inhibitors. Pol beta primer extension/strand displacement, fluorescence kinetic. 340,000 compounds, 1.3% hits. P06746
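Reaction started by 50 nM substrate onto compound-treated Pol beta (10 nM, 15 min preincubation, room temperature); plates read at 0 min and 10 min. Normalized concentration-effect data fitted by four-parameter Hill equation.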
POLI inh: qHTS for Inhibitors of Polymerase Iota. 390,000 compounds, 1% hits. Pol iota fluorescent replication assay, 10 min. Potency, µM (titrated, usually from 115 µM), actives largely listed as inhibitors
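Pol iota at 10 nM preincubated 15 min with compounds at room temperature; reaction started with fluorescent substrate, 50 nM final. Fluorescence read kinetically at 0 and 10 min; buffer-only wells as negative control.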
Pol kappa inh: qHTS for Inhibitors of Polymerase Kappa; purified Pol kappa, fluorescent DNA synthesis assay, 10 min; Potency, µM (top dose mostly 107 µM), most hits filed as inhibitors; DNA polymerase kappa (Homo sapiens), Q9UBT6; 400,000 compounds, 0.53% hits
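10 nM Pol kappa was preincubated with compounds for 15 min at room temperature. Reaction started with 50 nM (final) substrate. Fluorescence read kinetically at 0 and 10 min.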
Pol eta inh: qHTS for Inhibitors of Polymerase Eta; DNA polymerase eta (Homo sapiens), Q9Y253; recombinant Pol eta, fluorescent DNA replication assay; Potency, µM (series often up to 114 µM), actives largely listed as inhibitors; 390,000 compounds, 1.2% hits; AID 588591, 2011
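Pol eta (10 nM) was preincubated with compounds for 15 min at room temperature, after which fluorescent replication substrate (50 nM final) was added to start the reaction. Fluorescence was read kinetically at 0 and 10 min.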
Numbers stand for hits; 0 = inactive; ? = inconclusive; - = no result given; ! = a repeat was not active; [ ] = dose if it differs, or a comment. Calls follow the shape of the dose curve; as a rule, active = well fitted curve in the direction sought with a large enough effect; inconclusive = small, poorly fitted or top-dose-only effect, or another doubt; inactive = no such curve, though single readings can be large; an effect the other way counts as inactive or inconclusive.

SMILES	WRN inhibitor	Pol beta inh	POLI inh	Pol kappa inh	Pol eta inh
Cn1c(=O)c2c(-c3ccccc3)n3c(c2n(C)c1=O)C(c1ccc([N+](=O)[O-])cc1)Nc1ccccc1-3 (stereo unspecified)	-	?	0	0	0
O=C(N/N=C/C=C/c1cccc([N+](=O)[O-])c1)C(O)c1ccccc1 (stereo unspecified)	0	0	0	0	0
O=S(=O)(c1ccc(Cl)cc1)c1nnn2c1nc(NC1CCCCC1)c1sccc12	-	32µM	0	0	0
O=[N+]([O-])c1ccc(NN=Cc2ccco2)nc1	0[11.6 µM]	-	45µM	?	50µM
Cc1ccc(-n2c(SCC(=O)NCc3ccco3)nc3nc4c(cc3c2=O)COC(C)(C)C4)cc1	0[11.6 µM]	79µM	?	0	?
C=CCn1c2ccccc2c2nnc(SCC(N)=O)nc21	0	0	0	0	0
COc1ccc(C2C(C(=O)/C=C/c3ccco3)=C(O)C(=O)N2CCN2CCOCC2)cc1 (stereo unspecified)	0	?	20µM	0	0
O=C1C2C(c3ccccc3)CC=CC2C(c2ccc3ccccc3c2)N1Cc1ccccc1 (stereo unspecified)	-	-	?	0	-
c1ccc2c(c1)nc1n2CCS1	0	0	0	89µM	0
Cn1c(=O)c2cc(C(=O)NC3CCCCCC3)sc2c2ccccc21	-	8.9µM	0	0	?
Cc1cc(C)c(NC(=O)c2nc3ccccc3nc2N2CCCCC2)c(C)c1	-	0	0	0	0
Cc1ccc(NC(=O)CSc2nnc(-c3ccco3)c(-c3ccco3)n2)cc1	40µM	14µM	11µM	40µM	11µM
CCOc1ccc(/C=C2\SC(=S)N(N3C(=O)C4CC4C3=O)C2=O)cc1 (stereo unspecified)	0	0	0	0	0
O=C(/C=C/c1ccco1)N1CCN(S(=O)(=O)c2cccs2)CC1	0[11.6 µM]	50µM	40µM	0	?
O=C1c2cccc(O)c2C(=O)c2c(O)cccc21	-	0	-	0	-
CC(C)N(c1ccc(C=O)cc1)C(C)C	-	-	0	0	-
Cc1ncc(C(O)c2ccc(N(C)C)cc2)n1Cc1ccccc1 (stereo unspecified)	0	-	-	-	0
CC(C)(C)n1ncc2c(=O)n(Cc3ccccc3SC(F)(F)F)cnc21	-	-	0	0	-
O=C1c2cccc3cccc(c23)C(=O)N1CCN1CCN(C(=S)Nc2ccc(F)cc2)CC1	-	0	-	-	-
Cc1ccc(C(=O)ONc2ccc(N=O)cc2)cc1	0	0	0	0	0
Cc1ccc(S(=O)(=O)Nc2nc3ccccc3nc2Nc2cccc(S(=O)(=O)N3CCCC3)c2)cc1	?	0	7.1µM	?	0
Cc1cccc2nc(Cn3c(=O)n(CCCC(=O)NCc4ccco4)c(=O)c4ccccc43)cc(=O)n12	?	22µM	?	0	?
COc1cc(N(C)C)c(OC)cc1/C=C/c1ccnc2ccccc12	-	-	0	0	-
Fc1ccc(CCNc2ncnc3nc[nH]c23)cc1	-	-	0	0	-
CC[n+]1ccnc2ccccc21	-	-	0	0	-
SMILES	WRN inhibitor	Pol beta inh	POLI inh	Pol kappa inh	Pol eta inh
COc1ccc(-n2nc(C(=O)Nc3ccc4c(c3)OCO4)c3c4ccccc4n(C)c3c2=O)cc1	0	0	0	0	0
Cc1cc(/C=C2\SC(=S)NC2=O)cc(C)c1O	0[11.6 µM]	?	?	0	0
COc1cc(C)c(Cl)cc1S(=O)(=O)n1cnc2ccccc21	0	89µM	0	0	0
CCOC(=O)C1=C(COC(=O)COc2ccccc2OCC)NC(=O)NC1C (stereo unspecified)	0	-	0	0	0
CC1=CC(=O)c2c(O)ccc(O)c2C1=O	-	1.8µM	-	-	-
Cc1ccc(S(=O)(=O)N(C)CCCN(C)c2nc(-c3cccs3)nc3ccccc23)cc1	-	-	0	0	-
COc1ccc2[nH]c(=O)c(CN(CCO)S(=O)(=O)c3ccc(C)cc3)cc2c1	0	0	0	0	0
COc1cc(C(c2c(C)[nH][nH]c2=O)c2c(C)[nH][nH]c2=O)ccc1OS(=O)(=O)c1ccc(C)cc1	0	0	3.5µM	0	0
O=C(O)c1c[nH]c2ccc(S(=O)(=O)N3CCN(c4ccc(F)cc4)CC3)cc2c1=O	0	20µM	?	?	89µM
COc1ccc(OC(C)C(=O)Nc2cccc(OC)c2)cc1 (stereo unspecified)	0	0	0	0	0
O=C(O)c1cc(-c2ccco2)nc2ccc(Br)cc12	10µM!	3.2µM!	2.8µM!	7.1µM!	2.5µM!
CCCN(CCC)CCNC(=O)c1cc2c(-c3ccc(Cl)cc3)nn(C)c2s1	0	25µM	0	0	0
C[C@H](NC(=O)c1cc2c(cn1)[nH]c1ccccc12)C(=O)O	35µM	0	0	0	0
CCN(c1ccccc1)c1nnc(NC(=O)Nc2ccc(C)cc2)s1	-	?	0	0	0
O=C1c2cccc3cccc(c23)C(=O)N1Cc1cccnc1	0	0	0	0	0
Oc1cc(Nc2cccnc2)cc2cccnc12	-	-	0	0	0
CC(/C=C1\SC(=S)N(C(C(=O)O)c2ccccc2)C1=O)=C\c1ccccc1 (stereo unspecified)	0[11.6 µM]	0	?	?	89.1µM
CS(=O)(=O)N1CCC(C(=O)Nc2cc(C(F)(F)F)ccc2Cl)CC1	0	0	0	0	0
NC(=O)COC(=O)c1cc(-c2ccco2)nc2ccccc12	0[11.6 µM]	?	?	?	45µM
O=c1c(N2CCN(c3cccc(Cl)c3)CC2)csc2ccccc12	-	0	0	0	0
CCOc1ccc(Nc2cc(C)nc3nc(Cc4ccc(Cl)cc4)nn23)cc1	-	?	79µM	0	0
c1ccc(COC[C@@H]2CO2)cc1	-	-	-	0	-
O=C(O)c1ccc(N2C(=O)/C(=C/C=C/c3ccccc3)SC2=S)cc1	0	?	?	0	50µM
N#Cc1ccc(OCC(=O)Nc2nc(-c3cccnc3)cs2)cc1	0[11.6 µM]	-	?	0	50µM
Cc1cc(=O)oc2cc(OCC(=O)N/N=C/c3cc([N+](=O)[O-])ccc3O)ccc12	0	32µM	?	0	?
Cc1c([N+](=O)[O-])cc(N2C(=O)C=CC2=O)cc1[N+](=O)[O-]	0	-	10µM	?	0
CCn1c(SCC(=O)c2ccc(O)c(O)c2)nnc1-c1ccccc1	0	?	?	?	?
CCn1c(=O)c2cc(C(=O)NC3CCCCCC3)sc2c2ccccc21	-	0	0	0	0
CCN(CC)CCNc1ccc(CO)c2sc3ccccc3c(=O)c12	0	15.8µM	20µM	?	0
